Test results as given in PubChem BioAssay (Tox21).
A number with no mark means an inactive call. Calls of active or inactive are those of the source. Calls follow the shape of the dose curve; as a rule, active = well fitted curve in the direction sought with a large enough effect in the repeat runs; inconclusive = weak or mixed curves; inactive = flat fitted curve, though single readings scatter.

test: qHTS assay to test for compound auto fluorescence at 590 nm (red) in HepG2 cells (AID 720674); settings: HepG2 autofluorescence, red 540/590 nm, 1 h; series mostly up to 91.3 µM; fluorescence, relative to Rose Bengal: at the top concentration
Description: U.S. Tox21 Program National Center for Advancing Translational Sciences [NCATS] NIH Chemical Genomics Center [NCGC] U.S. Environmental Protection Agency [EPA] National Institutes of Environmental Health Sciences [NIEHS] National Toxicology Program [NTP] U.S. Food and Drug Administration [FDA] Tox21 Assay Overview: Compound auto fluorescence often interferes with screening of the compound library against various biological targets and signaling pathways. Some of these compounds may have fluorophoric properties. Such properties may interfere with the assay outputs resulting in false positives and/or negatives. To decrease such complications and ensure the compound activities are relevant in terms of biological response, the Tox21 10K compound library was screened for auto fluorescence. From the fluorophores used as reporter signals in our screening assays, the auto fluorescence equivalencies of compounds against three fluorophores have been evaluated: Triamterene, Fluorescein and Rose Bengal sodium for blue, green and red fluorescence, respectively. The fluorescence intensities were measured using Excitation/Emission wavelengths at 405/460nm, 485/535nm and 540/590nm for blue, green and red labels, respectively. This assay includes the red fluorescence data.
Tox21 Assay Protocol Summary: 2,000 HepG2 cells in 5 uL of culture medium (MEM containing 10% FBS) per well were dispensed into black wall/clear bottom 1536-well plates using a Multidrop Combi Dispenser (ThermoFisher Scientific, Waltham, MA). The assay plates were incubated overnight at 37 C to allow cell attachment to the well bottom, followed by the transfer of 23 nL compound or DMSO vehicle by a pintool work station (Kalypsys , San Diego, CA). After the assay plates were incubated for 1 hr at 37 C and 5% CO2, fluorescence intensities in the assay plates were measured by an Envision (PerkinElmer, Shelton, CT) plate reader using three labels for measuring blue, green and red fluorescence at […] 460, 535 and 590 nm respectively.
% is scaled to controls: 0 for no effect and ±100 for the full control effect.

SMILES | fluorescence, relative to Rose Bengal | Potency
CCCCCCCCCCCC(=O)OCC(C)OC(=O)CCCCC(=O)O (stereo not given) | 0.0695% [at 46 µM] | –
C=CC(=O)Nc1cc2c(Nc3ccc(F)c(Cl)c3)ncnc2cc1OCCCN1CCOCC1 | 0.166% [at 46 µM] | –
O=C(O)c1cccc(C(F)(F)F)c1 | -0.232% | –
O=C(Nc1ccc2c(O)c(N=Nc3ccc(N=Nc4ccc(S(=O)(=O)O)cc4)cc3)c(S(=O)(=O)O)cc2c1)c1ccccc1 | -0.712% | –
c1ccsc1 | 0.593% | –
CNc1ccc([N+](=O)[O-])cc1 | 0.102% | –
O=S(=O)(O)c1ccc(Nc2nc(Nc3ccc(/C=C/c4ccc(Nc5nc(Nc6ccc(S(=O)(=O)O)cc6)nc(N(CCO)CCO)n5)cc4S(=O)(=O)O)c(S(=O)(=O)O)c3)nc(N(CCO)CCO)n2)cc1 | 0.226% | –
CC(C)(C)NSc1nc2ccccc2s1 | 0.0293% [at 95.7 µM] | –
Nc1ccc(C(=O)O)c(O)c1 | 0.409% [at 46 µM] | –
CCCNCCC | -0.0123% | –
O=C(O)CCN(C1(C(=O)NO)CCCC1)S(=O)(=O)c1ccc(Oc2ccc(F)cc2)cc1 | 0.509% | –
CCOC(=O)NNc1ccc(N(CC)CC(C)O)nn1 (stereo not given) | -0.151% [at 46 µM] | –
CN1CCCCC1CCN1c2ccccc2Sc2ccc(S(C)=O)cc21 (stereo not given) | – | inactive
CCCCCCC1CCCC(=O)O1 (stereo not given) | 0.106% | –
CCCCCCCCCCCCOC(=O)c1ccc(O)cc1 | 0.0257% | –
CC(C(=O)O)c1ccc2c(c1)[nH]c1ccc(Cl)cc12 (stereo not given) | 0.369% [at 46 µM] | –
CCCCCCCCCCCCCC[N+](C)(C)C | – | inactive
CCCC1CCC(=O)CC1 | 0.009% | –
CCC(CC)C(C)CCOC(C)=O (stereo not given) | -0.992% | –
O=C(O)[C@H](O)[C@@H](O)[C@H](O[C@@H]1O[C@H](CO)[C@H](O)[C@H](O)[C@H]1O)[C@H](O)CO | 0.507% [at 18.6 µM] | –

SMILES | fluorescence, relative to Rose Bengal | Potency
CCCCOC(=O)CC | -0.311% | –
COC(=O)c1ccccc1OC | 0.0045% | –
CNC(=O)c1ccccc1Sc1ccc2c(/C=C/c3ccccn3)n[nH]c2c1 | 0.349% [at 46 µM] | –
Sc1nc2ccccc2s1 | 0.32% | –
C=C(C)C(=O)OCCCCCCCCCC | -0.0157% | –
Cc1c(F)c(N2CCNC(C)C2)cc2c1c(=O)c(C(=O)O)cn2C1CC1 (stereo not given) | -0.38% [at 46 µM] | –
CCC(CC)(CC(=O)Nc1cccc(/C=C/c2nc(C3CCC3)cs2)c1)C(=O)O | -0.175% [at 46 µM] | –
Cc1cccc(C(=O)O)c1O | -0.45% [at 46 µM] | –
C=C(CC)C(=O)c1ccc(OCC(=O)O)c(Cl)c1Cl | – | inactive
OC/C=C/CO | 0.0152% | –
O=C1CCCCCCCCCCCCCCCO1 | 0.561% | –
CC(CO)Oc1ccccc1 (stereo not given) | -0.26% [at 95.7 µM] | –
CN(C)Cc1ccccc1O | -0.153% | –
Cc1c(C)c([N+](=O)[O-])c(C(C)(C)C)c([N+](=O)[O-])c1C | -0.0573% | –
O=c1oc2cc(O)ccc2c2oc3cc(O)ccc3c12 | 0.117% | –
CN(C)c1ccc(C(=C2C=CC(=[N+](C)C)C=C2)c2ccc(N(C)C)cc2)cc1 | – | inactive
C=CCn1c(=O)n(CC=C)c(=O)n(CC=C)c1=O | 0.025% | –
CC(C)CCOC(=O)/C=C/c1ccccc1 | -0.0789% | –
CCC(C)(CCC(C)C)C(=O)[O][Sn]([CH3])([CH3])[O]C(=O)C(C)(CC)CCC(C)C (stereo not given) | -0.0015% | –
S=C([S-])NCCNC(=S)[S-].S=C([S-])NCCNC(=S)[S-].[Mn+2].[Zn+2] | 0.217% [at 46 µM] | –
